Reference: PubChem BioAssay AID1159580 (chemical genetic matrix, 2015)
About 2,000 (36%) of roughly 5,500 compounds were called active. Roughly 18% stayed inconclusive and do not appear here. No stated cut-off is given here; in the data, active means normalized growth mostly below about 0.91 (no sharp cut-off); inconclusive means no clear call, values can overlap the other calls; inactive means mostly above about 0.92. This is one part of the list.

Experiment: chemical genetic growth profiling, strain panel (AID 1159580);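 further: tested at 20 µM; growth read once vehicle control cultures reached saturation at 30 °C; 1 = growth at the plate median or of vehicle wells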
Details: S. cerevisiae deletion strains, growth OD
[1] = locus YHR030C, strain SLT2, stronger effect = lower value
[2] = locus YHR079C, strain IRE1, stronger effect = lower value
[3] = locus YJL095W, strain BCK1, stronger effect = lower value
[4] = locus YJR066W, strain TOR1, stronger effect = lower value
[5] = locus YLR113W, strain HOG1, stronger effect = lower value
[6] = locus YNL183C, strain NPR1, stronger effect = lower value
[7] = locus YOR231W, strain MKK1, stronger effect = lower value
[8] = locus YPL256C, strain CLN2, stronger effect = lower value

Measured: normalized growth

O=C(Nc1ccccc1)OCC(CN1CCCCC1)OC(=O)Nc1ccccc1 (centres undefined)
inactive: [1] 1 | [2] 1.03 | [3] 1 | [4] 0.925 | [5] 1.01 | [6] 0.949 | [7] 1.01 | [8] 0.988

Cc1ccc(NC(=S)C(C#N)C(=O)N2CCOCC2)c(C)c1 (centres undefined)
inactive: locus YAR019C, strain CDC15, stronger effect = lower value 0.993 | locus YBL105C, strain PKC1, stronger effect = lower value 0.997 | locus YBR135W, strain CKS1, stronger effect = lower value 0.988 | locus YBR136W, strain MEC1, stronger effect = lower value 0.972 | locus YBR160W, strain CDC28, stronger effect = lower value 0.991 | locus YDL017W, strain CDC7, stronger effect = lower value 0.992 | locus YDL028C, strain MPS1, stronger effect = lower value 0.988 | locus YDL101C, strain DUN1, stronger effect = lower value 0.995 | locus YDL108W, strain KIN28, stronger effect = lower value 0.991 | locus YDL132W, strain cdc53, stronger effect = lower value 0.991 | locus YDL214C, strain PRR2, stronger effect = lower value 1.04 | locus YDR052C, strain DBF4, stronger effect = lower value 0.998 | locus YDR054C, strain cdc34, stronger effect = lower value 0.99 | locus YDR226W, strain ADK1, stronger effect = lower value 0.98 | locus YDR477W, strain SNF1, stronger effect = lower value 1.05 | locus YER123W, strain YCK3, stronger effect = lower value 1.05 | locus YER133W, strain GLC7, stronger effect = lower value 1.05 | locus YFL009W, strain cdc4, stronger effect = lower value 0.985 | locus YFL029C, strain CAK1, stronger effect = lower value 0.995 | locus YFR003C, strain YPI1, stronger effect = lower value 0.995 | locus YFR019W, strain FAB1, stronger effect = lower value 1.01 | locus YFR028C, strain CDC14, stronger effect = lower value 0.993 | locus YGR040W, strain KSS1, stronger effect = lower value 1.05 | locus YGR052W, strain FMP48, stronger effect = lower value 1.11 | locus YGR092W, strain DBF2, stronger effect = lower value 1.02 | [1] 1.03 | [2] 1.04 | locus YHR082C, strain KSP1, stronger effect = lower value 1.21 | locus YHR205W, strain SCH9, stronger effect = lower value 0.908 | locus YIL147C, strain SLN1, stronger effect = lower value 0.983 | [3] 1.02 | locus YJL128C, strain PBS2, stronger effect = lower value 0.937 | locus YJL157C, strain FAR1, stronger effect = lower value 1.02 | locus YJR016C, strain ILV3, stronger effect = lower value 0.991 | locus YJR066W, strain TOR1 (second series), stronger effect = lower value 1.05 | [4] 1.19 | locus YKL048C, strain ELM1, stronger effect = lower value 1.01 | locus YKL067W, strain YNK1, stronger effect = lower value 1.02 | locus YKL101W, strain HSL1, stronger effect = lower value 1.01 | locus YKL193C, strain SDS22, stronger effect = lower value 0.983 | locus YKL203C, strain TOR2, stronger effect = lower value 1.09 | [5] 1.07 | locus YLR133W, strain CKI1, stronger effect = lower value 1.03 | locus YLR403W, strain SFP1, stronger effect = lower value 0.957 | locus YML070W, strain DAK1, stronger effect = lower value 1.05 | locus YMR001C, strain CDC5, stronger effect = lower value 0.994 | locus YMR205C, strain PFK2 (second series), stronger effect = lower value 1.03 | locus YMR277W, strain FCP1, stronger effect = lower value 0.989 | locus YNL006W, strain LST8, stronger effect = lower value 0.991 | locus YNL020C, strain ARK1, stronger effect = lower value 1.04 | locus YNL161W, strain CBK1, stronger effect = lower value 0.991 | [6] 1.18 | locus YNL207W, strain RIO2, stronger effect = lower value 0.985 | locus YNL222W, strain SSU72, stronger effect = lower value 0.991 | locus YNL307C, strain MCK1 (second series), stronger effect = lower value 1.02 | locus YOL078W, strain AVO1, stronger effect = lower value 0.985 | locus YOL136C, strain PFK27, stronger effect = lower value 1.05 | locus YOR061W, strain CKA2, stronger effect = lower value 1.01 | locus YOR119C, strain RIO1, stronger effect = lower value 1.11 | [7] 1.11 | locus YOR329C, strain SCD5, stronger effect = lower value 0.993 | locus YPL031C, strain PHO85, stronger effect = lower value 1.04 | locus YPL153C, strain RAD53, stronger effect = lower value 1.03 | locus YPL204W, strain HRR25, stronger effect = lower value 1.06 | locus YPL209C, strain IPL1, stronger effect = lower value 0.99 | [8] 1.06 | locus YPR025C, strain CCL1, stronger effect = lower value 0.997 | locus YPR106W, strain ISR1, stronger effect = lower value 1.01 | locus YPR111W, strain DBF20, stronger effect = lower value 1 | strain NNK1, stronger effect = lower value 0.999 | strain TSCII, stronger effect = lower value 0.994
